# Where “and” joins values, the source holds several entries; their conditions need not be identical. Equal entries are not always repeated. Results filed as inconclusive are left out. For some assays here: Potency and affinity values are given separately. Calls of active or inactive are those of the source. Unless noted, no rule for the calls is given here.
# Tests used:
# [1] = target: NAD(+) hydrolase SARM1 (Homo sapiens) (UniProt Q6SZW1); assay: SARM1 TIR NADase inhibitors, cell lysate, NAD-Glo luminescence (AID 1508614;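 active = compound whose remaining NAD level is above about 45 nM, limit read from the data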;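 also: higher remaining NAD means stronger inhibition of SARM1 NADase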); conditions: SAM-TIR HEK293T lysate NADase, at 1 µM, stronger effect = higher value
# [2] = target: ATP-dependent translocase ABCB1 (Homo sapiens) (UniProt P08183); assay: MDR1 (ABCB1) efflux transporter inhibition, cell-based (AID 377; in the data active = fluorescence slope change above about 50%); conditions: MDR1-expressing cells, fluorescent substrate accumulation slope; stronger effect = higher value; concentration not given here
# [3] = hESC survival regulators, cell-based (AID 493140); conditions: human embryonic stem cell survival screen; stronger effect = higher value;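 also: cells exposed to compounds for four days before counting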
# [4] = polyglutamine-triggered caspase-3 activation inhibitors, cell-based (AID 1583); conditions: polyglutamine-induced caspase-3 activation, cell assay; stronger effect = higher value;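 tested at 10 µM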
# [5] = suppressors of polyQ aggregation in yeast, 75Q-TubU reporter (AID 1593); conditions: Yeast 75Q polyglutamine aggregation reporter
# [6] = rescue of polyQ-huntingtin neuronal dysfunction in worms, whole organism, C. elegans mechanosensory neurons, N-terminal huntingtin (AID 1599); conditions: touch response, stronger effect = higher value
# [7] = inhibitors of mitochondrial cytochrome c release, biochemical, purified mitochondria (AID 1603); conditions: stronger effect = lower value;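 also: mouse liver mitochondria challenged with calcium chloride; signal normalized to the plate average as 100%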
# [8] = circadian clock period modulators, cell-based, LOPAC library, luminescence reporter (AID 2774); conditions: circadian reporter cells, at 7 µM, actives lie on both sides;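 also: values are relative to mean of DMSO wells on each plate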
# [9] = tested on: Hepatitis C virus NS3 helicase; assay: HCV NS3 helicase inhibitors, primary screen, biochemical, fluorescence polarization, LOPAC1280 library (AID 687035; in the data active = inhibition above about 37%); conditions: Purified HCV NS3 helicase, Cy5-dT15 ssDNA binding fluorescence polarization; stronger effect = higher value; concentration not given here
# [10] = Cy5 fluorescence quenching or enhancement artefacts, artefact control for HCV NS3 helicase inhibitor project, biochemical, LOPAC1280 (AID 687037); conditions: Cy5-DNA-NS3h complex fluorescence interference counterscreen
# [11] = phospholipid biosynthesis inhibitors in animal cells, primary screen, cell-based, LOPAC library, screen 4 (AID 1347384); conditions: phospholipid biosynthesis inhibition screen, at 10 µM
# [12] = tested on: Aerobactin synthetase IucA (Klebsiella pneumoniae); assay: IucA aerobactin synthetase inhibitors, biochemical, Tocris library, absorbance (AID 1345561); conditions: purified IucA enzyme assay, absorbance (OD) read-out; stronger effect = lower value;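 tested at 8 µM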;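 also: 100% = enzyme without compound and 0% = no enzyme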
# [13] = differential killing of epithelial or mesenchymal cells, primary screen, imaging, PC-3E GFP, TEM4-18 mCherry, co-culture (AID 1345086;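 active = compounds killing one labelled cell type while sparing the other, by normalised counts and ratio limits, not self-fluorescent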;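 as to all read-outs here: cells exposed to compound for 72 h before imaging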;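 as to red/green cell ratio (normalised): normalised mesenchymal count divided by normalised epithelial count so high means epithelial killing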); conditions: imaging cell counts, at 1 µM; for red/green cell ratio (normalised): actives lie on both sides, counts scaled to control wells, 1 = unselective
# [14] = growth inhibition of DIPG glioma cells, dose response, cell-based, JHH-DIPG-1, MIPE4.0, CellTiter-Glo, qHTS (AID 1347062; cut-off not given, nearly all actives have AC50 up to about 27 µM;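 as to AC50: cells exposed to compound for two days before readout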); conditions: JHH-DIPG-1 viability, CellTiter-Glo ATP luminescence
# [15] = growth inhibition of DIPG glioma cells, dose response, cell-based, SU-DIPG-IV, MIPE4.0, CellTiter-Glo, qHTS (AID 1347063; cut-off not given, nearly all actives have AC50 up to about 30 µM;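 also: compound exposure lasted 48 hours before the viability readout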); conditions: SU-DIPG-IV viability, CellTiter-Glo ATP luminescence
# [16] = growth inhibition of DIPG glioma cells, dose response, cell-based, SU-DIPG-XIII, MIPE5.0, CellTiter-Glo, qHTS (AID 1347064; cut-off not given, nearly all actives have AC50 up to about 23 µM); conditions: SU-DIPG-XIII viability, CellTiter-Glo ATP luminescence
# [17] = SU-DIPG-VI glioma cell viability, MIPE4.0 library, CellTiter-Glo luminescence, qHTS (AID 1347066; cut-off not given, nearly all actives have AC50 up to about 30 µM;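 also: cells exposed to compound for 48 hours before readout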); conditions: CellTiter-Glo ATP luminescence
# [18] = target: Mitogen-activated protein kinase 7 (Homo sapiens) (UniProt Q13164); assay: ERK5 transactivation activators in reporter cells, primary screen, cell-based, HTS (AID 1508626;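 active = luciferase signal above three times the same-plate solvent-only control wells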;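 also: luciferase driven by Gal4-ERK5 fusion binding five Gal4 sites before minimal TATA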); conditions: HeLa Gal4-ERK5 transactivation, 18 h, at 5 µM, stronger effect = higher value
# [19] = growth inhibition of DIPG glioma cells, dose response, cell-based, SU-DIPG-XIII, MIPE4.0, CellTiter-Glo, qHTS (AID 1347061; cut-off not given, nearly all actives have AC50 up to about 37 µM;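 also: cells exposed to compound for 48 hours before readout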); conditions: SU-DIPG-XIII viability, CellTiter-Glo ATP luminescence
# [20] = modifiers of HSF1 nuclear foci, imaging, Selleck Cancer Library (AID 1347162; in the data active = plate-normalised HSF1 focus index below about 0.46); conditions: human cells, at 10 µM; SSMD: measured here: HSF1 foci SSMD mean; cell count: measured here: cell number; plate-normalised HSF1 focus index: stronger effect = lower value
# [21] = measured here: epithelial PC-3E GFP cell survival
# [22] = measured here: mesenchymal TEM4-18 mCherry cell survival
# Chain of Mitogen-activated protein kinase 7 (Homo sapiens) (Q13164 whole entry, looked up, the tested form may be a part): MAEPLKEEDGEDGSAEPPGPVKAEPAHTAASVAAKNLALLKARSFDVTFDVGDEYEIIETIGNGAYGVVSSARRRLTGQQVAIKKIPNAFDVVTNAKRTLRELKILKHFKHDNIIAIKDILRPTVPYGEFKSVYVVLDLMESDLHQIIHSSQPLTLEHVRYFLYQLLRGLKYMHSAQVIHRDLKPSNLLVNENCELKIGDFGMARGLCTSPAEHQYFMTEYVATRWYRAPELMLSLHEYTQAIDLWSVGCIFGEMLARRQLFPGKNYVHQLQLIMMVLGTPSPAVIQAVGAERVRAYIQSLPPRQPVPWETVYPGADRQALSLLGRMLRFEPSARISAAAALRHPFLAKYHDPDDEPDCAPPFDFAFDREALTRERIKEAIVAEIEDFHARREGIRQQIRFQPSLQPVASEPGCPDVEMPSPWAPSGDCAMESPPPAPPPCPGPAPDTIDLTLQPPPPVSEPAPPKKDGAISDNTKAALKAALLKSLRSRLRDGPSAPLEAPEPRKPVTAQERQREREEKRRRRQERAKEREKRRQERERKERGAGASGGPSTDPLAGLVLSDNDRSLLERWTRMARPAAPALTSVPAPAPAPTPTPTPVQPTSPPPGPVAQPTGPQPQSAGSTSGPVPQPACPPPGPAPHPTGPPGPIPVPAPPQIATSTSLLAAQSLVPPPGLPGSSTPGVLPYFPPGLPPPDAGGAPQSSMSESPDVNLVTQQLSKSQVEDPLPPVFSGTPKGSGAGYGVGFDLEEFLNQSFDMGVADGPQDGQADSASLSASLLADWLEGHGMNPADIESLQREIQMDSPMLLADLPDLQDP
# Chain of NAD(+) hydrolase SARM1 (Homo sapiens) (Q6SZW1 whole entry, looked up): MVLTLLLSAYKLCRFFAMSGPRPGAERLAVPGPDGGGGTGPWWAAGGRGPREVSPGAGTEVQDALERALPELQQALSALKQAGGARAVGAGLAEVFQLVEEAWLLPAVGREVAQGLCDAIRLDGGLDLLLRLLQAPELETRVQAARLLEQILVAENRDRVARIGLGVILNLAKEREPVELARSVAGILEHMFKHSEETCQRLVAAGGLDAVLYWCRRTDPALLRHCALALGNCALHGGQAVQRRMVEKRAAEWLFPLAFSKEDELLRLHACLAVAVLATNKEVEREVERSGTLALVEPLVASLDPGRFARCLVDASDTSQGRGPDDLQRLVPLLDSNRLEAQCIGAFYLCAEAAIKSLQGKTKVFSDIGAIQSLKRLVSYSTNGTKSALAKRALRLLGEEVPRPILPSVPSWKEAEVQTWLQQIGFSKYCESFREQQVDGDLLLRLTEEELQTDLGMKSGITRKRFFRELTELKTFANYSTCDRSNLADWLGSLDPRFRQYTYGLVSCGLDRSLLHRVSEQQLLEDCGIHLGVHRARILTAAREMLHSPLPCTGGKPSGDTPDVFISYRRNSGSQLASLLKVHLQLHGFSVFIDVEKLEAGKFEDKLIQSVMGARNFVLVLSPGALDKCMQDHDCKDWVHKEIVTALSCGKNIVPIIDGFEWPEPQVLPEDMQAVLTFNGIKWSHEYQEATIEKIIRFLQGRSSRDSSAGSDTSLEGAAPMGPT
# Chain of ATP-dependent translocase ABCB1 (Homo sapiens) (P08183 whole entry, looked up): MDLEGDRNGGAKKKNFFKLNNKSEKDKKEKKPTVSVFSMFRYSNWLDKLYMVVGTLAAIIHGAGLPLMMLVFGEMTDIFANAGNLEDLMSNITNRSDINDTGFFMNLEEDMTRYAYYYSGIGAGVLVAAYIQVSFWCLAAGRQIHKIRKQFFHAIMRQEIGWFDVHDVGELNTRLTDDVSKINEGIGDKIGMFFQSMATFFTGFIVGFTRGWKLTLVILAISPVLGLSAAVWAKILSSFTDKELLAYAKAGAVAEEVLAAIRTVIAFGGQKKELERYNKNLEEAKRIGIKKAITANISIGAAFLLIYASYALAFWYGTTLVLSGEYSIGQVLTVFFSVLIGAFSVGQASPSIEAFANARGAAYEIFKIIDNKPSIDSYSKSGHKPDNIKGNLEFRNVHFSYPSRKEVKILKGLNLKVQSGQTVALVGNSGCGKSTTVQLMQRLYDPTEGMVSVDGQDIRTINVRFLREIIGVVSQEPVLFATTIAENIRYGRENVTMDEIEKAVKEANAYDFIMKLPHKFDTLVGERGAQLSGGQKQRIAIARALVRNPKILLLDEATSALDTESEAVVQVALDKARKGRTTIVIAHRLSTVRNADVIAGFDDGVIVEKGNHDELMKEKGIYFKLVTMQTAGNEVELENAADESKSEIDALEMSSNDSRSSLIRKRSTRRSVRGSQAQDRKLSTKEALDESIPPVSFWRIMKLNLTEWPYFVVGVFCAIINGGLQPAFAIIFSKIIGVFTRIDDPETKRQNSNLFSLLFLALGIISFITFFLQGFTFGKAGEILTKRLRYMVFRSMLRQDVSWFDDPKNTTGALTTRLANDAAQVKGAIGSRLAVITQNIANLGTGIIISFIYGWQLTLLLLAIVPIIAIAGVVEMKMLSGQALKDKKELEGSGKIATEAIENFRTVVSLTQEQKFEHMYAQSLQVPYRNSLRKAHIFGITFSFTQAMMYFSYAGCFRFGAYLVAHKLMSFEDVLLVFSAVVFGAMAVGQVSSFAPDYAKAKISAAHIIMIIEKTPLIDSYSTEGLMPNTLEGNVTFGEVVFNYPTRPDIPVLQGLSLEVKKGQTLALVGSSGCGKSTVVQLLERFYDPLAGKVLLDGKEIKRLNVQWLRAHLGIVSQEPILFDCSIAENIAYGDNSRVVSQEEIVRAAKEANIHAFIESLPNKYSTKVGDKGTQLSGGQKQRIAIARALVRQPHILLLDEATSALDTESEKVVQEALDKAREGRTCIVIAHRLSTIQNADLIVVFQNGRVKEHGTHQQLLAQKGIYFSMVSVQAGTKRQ
compound,measurement,setting,value
O=C(O)COCCN1CCN([C@H](c2ccccc2)c2ccc(Cl)cc2)CC1,remaining NAD,[1],10 nM (inactive)
CN(C)[C@@H]1C(=O)C(C(=O)NCN2CCCC2)=C(O)[C@@]2(O)C(=O)C3=C(O)c4c(O)cccc4[C@@](C)(O)C3CC12 (stereo partly drawn),fluorescence slope change,[2],66.4% (active)
same,survival,[3],2.5 (inactive)
CN1C2CCC1CC(OC(c1ccccc1)c1ccccc1)C2 (stereo not drawn),inhibition,[4],-6.22%
same,score,[5],1.2
same,rescue above control,[6],-5.92
same,cytochrome c release ratio,[7],1
same,period change,[8],0.035 h (inactive)
same,inhibition,[9],-5% (inactive)
same,fluorescence ratio (interference),[10],1 (inactive)
same,outcome,[11],inactive
C=C1/C(=C\C=C2/CCC[C@]3(C)[C@@H]([C@H](C)/C=C/[C@@H](O)C4CC4)CC[C@@H]23)C[C@@H](O)C[C@@H]1O,remaining activity,[12],98% (inactive)
O=C(OC1C[C@@H]2CC3C[C@H](C1)N2CC3=O)c1c[nH]c2ccccc12 (stereo partly drawn),outcome,[11],inactive
C[n+]1ccccc1C=NO,red/green cell ratio (normalised),[13],1.01 (inactive)
same,normalised cell number,[13]; [21],1
same,normalised cell number,[13]; [22],1.02
C=C1/C(=C\C=C2/CCC[C@]3(C)[C@@H]([C@H](C)CCCC(C)(C)O)CC[C@@H]23)C[C@@H](O)C[C@@H]1O,survival,[3],89.6 (inactive)
same,AC50,[14],2.35 µM (active)
same,AC50,[15],3.32 µM (active)
same,outcome,[16],inactive
same,AC50,[17],16.6 µM (active)
C[C@]12C=CC(=O)C=C1CC[C@@H]1[C@@H]2[C@@H](O)C[C@@]2(C)[C@H]1CC[C@]2(O)C(=O)COC(=O)CCC(=O)O,remaining NAD,[1],10 nM (inactive)
same,luciferase signal,[18],80 AU (inactive)
CO[C@H]1O[C@@H]2O[C@@]3(C)CC[C@H]4[C@H](C)CC[C@@H]([C@H]1C)[C@@]24OO3,outcome,[19],inactive
same,outcome,[14],inactive
same,outcome,[15],inactive
same,outcome,[16],inactive
same,outcome,[17],inactive
same,remaining NAD,[1],10 nM (inactive)
COc1cc(N)c(Cl)cc1C(=O)N[C@@H]1CCN(CCCOc2ccc(F)cc2)C[C@@H]1OC,remaining activity,[12],111% (inactive)
CN(C)CC/C=C1/c2ccccc2COc2ccccc21,inhibition,[4],-9.13%
same,score,[5],1.4
same,rescue above control,[6],2.19
same,cytochrome c release ratio,[7],0.69
same,red/green cell ratio (normalised),[13],1.04 (inactive)
same,normalised cell number,[13]; [21],1.34
same,normalised cell number,[13]; [22],1.4
same,remaining activity,[12],123% (inactive)
CCN(CC)CCOc1ccc(C(=C(Cl)c2ccccc2)c2ccccc2)cc1,remaining NAD,[1],10 nM (inactive)
same,luciferase signal,[18],68 AU (inactive)
Cc1sc(N)c(C(=O)c2cccc(C(F)(F)F)c2)c1C,remaining activity,[12],120% (inactive)
COc1cccc2c1C(=O)c1c(O)c3c(c(O)c1C2=O)C[C@@](O)(C(C)=O)C[C@@H]3OC1CC(N)C(O)C(C)O1 (stereo partly drawn),fluorescence slope change,[2],95.8% (active)
same,survival,[3],2.17 (inactive)
same,remaining activity,[12],110% (inactive)
CS(=O)(=O)c1ccc(-c2cc(Br)sc2-c2ccc(F)cc2)cc1,remaining activity,[12],111% (inactive)
CCCCC[C@H](O)/C=C/[C@H]1[C@H](O)CC(=O)[C@@H]1CCCCCCC(=O)O,survival,[3],35.2 (inactive) and 136 (inactive)
same,remaining activity,[12],115% (inactive)
same,outcome,[19],inactive
same,outcome,[14],inactive
same,outcome,[15],inactive
same,outcome,[17],inactive
COCC1=C(C(=O)OC(C)OC(=O)OC(C)C)N2C(=O)[C@@H](NC(=O)/C(=N\OC)c3csc(N)n3)[C@H]2SC1 (stereo partly drawn),remaining NAD,[1],10 nM (inactive)
same,luciferase signal,[18],40 AU (inactive)
CC[C@]1(O)CC2CN(CCc3c([nH]c4ccccc34)[C@@](C(=O)OC)(c3cc4c(cc3OC)N(C=O)[C@H]3[C@@](O)(C(=O)OC)[C@H](OC(C)=O)[C@]5(CC)C=CCN6CC[C@]43[C@@H]65)C2)C1 (stereo partly drawn),red/green cell ratio (normalised),[13],0.69 (inactive)
same,normalised cell number,[13]; [21],0.19
same,normalised cell number,[13]; [22],0.13
same,SSMD,[20],1.41
same,cell count,[20],6460
same,plate-normalised HSF1 focus index,[20],1.08 (inactive)
CN1CCN(c2nc3cc(C(F)(F)F)ccc3n3cccc23)CC1,period change,[8],-0.085 h (inactive)
same,inhibition,[9],-3% (inactive)
same,fluorescence ratio (interference),[10],1 (inactive)
same,outcome,[11],inactive
CN1CCN2c3ncccc3Cc3ccccc3C2C1 (stereo not drawn),remaining activity,[12],106% (inactive)
same,outcome,[19],inactive
same,outcome,[14],inactive
same,outcome,[16],inactive
same,outcome,[17],inactive

# — PubChem BioAssay
